Inconclusive results are not listed. The source made the active and inactive calls. Unless noted, calls come from the whole dose curve; as a rule, active = well fitted curve in the direction sought with a large enough effect in the repeat runs; inconclusive = weak or mixed curves; inactive = no such curve, though single readings can be large; an effect the other way counts as inactive or inconclusive.

Nine compounds from PubChem BioAssay (Tox21) can be followed below.

A short description of assay [1]: qHTS assay to identify small molecule antagonists of the estrogen receptor alpha (ER-alpha) signaling pathway using the BG1 cell line in the presence of 0.1 nM 17-beta-estradiol - cell viability counter screen (AID 1259241). Note: nearly all actives have a fitted effect of over 40% in size. The procedure, abridged: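 Live-cell protease activity (CellTiter-Fluor fluorescence, 30 min) was read in the same wells after VM7Luc4E2 cells had been exposed to compounds with 0.1 nM 17beta-estradiol for 22 hr at 37C.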
A general note: qHTS replaces the single test concentration by a dilution series.

Assay [2] in a line: qHTS assay to identify small molecule antagonists of the androgen receptor (AR) signaling pathway using the MDA cell line in the presence of 0.5 nM R1881 - cell viability counter screen (AID 1259242). Note: nearly all actives have a fitted effect of over 45% in size. The gist of the method:
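Concentration-response screen of compounds for toxicity in MDA-kb2 reporter cells: 16 hr at 37C with 0.5 nM R1881, endpoint live-cell protease fluorescence measured in the reporter wells.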

The nature of assay [3]: qHTS assay to identify small molecule HDAC inhibitors - cell viability counter screen (AID 1259365). Note: series mostly up to about 92 µM; nearly all actives have a fitted effect of over 50% in size. The gist of the method:
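HCT-116 (wild type), 1,500 cells/well, overnight 37C/5% CO2; compound in DMSO 2hr; CellTiter-Glo 30min RT; luminescence read.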

Assay [4] is described as follows: qHTS assay to identify small molecule agonists of the sonic hedgehog signaling (Shh) pathway - cell viability counter screen (AID 1259366). Note: nearly all actives have a fitted effect of over 50% in size. The procedure, abridged: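 CellTiter-Fluor fluorescence read-out, 1 hr at 37C, added after 23hr compound exposure. Cells: 3T3 Gli1-Luc, an NIH/3T3 clone with stably integrated Gli1-Luc reporter, plated 4hr before compound.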

A short description of assay [5]: qHTS assay to identify small molecule antagonists of the sonic hedgehog signaling (Shh) pathway - cell viability counter screen (AID 1259367). Note: nearly all actives have a fitted effect of over 55% in size. The procedure, abridged: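 Viability was read by CellTiter-Fluor fluorescence in the same wells, reagent added 23 hr into compound treatment and incubated 1 hr at 37C. The 3T3 Gli1-Luc reporter cells (2,000/well) received conditioned medium after compound and ran 24 hr.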

Assay [6] is described as follows: qHTS assay to identify small molecule agonists of the sonic hedgehog signaling (Shh) pathway (AID 1259368; calls by dose curve;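 note: NIH/3T3-derived 3T3Gli1-Luc cells carrying a stable Gli1-driven firefly luciferase reporter; series mostly up to about 92 µM; nearly all actives have a fitted effect of over 15% in size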). The gist of the method:
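Hedgehog pathway agonism scored by increased firefly luciferase luminescence in 3T3Gli1-Luc cells treated 24 hr at 37 C; detection used a 30 min room-temperature reagent incubation.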

A short description of assay [7]: qHTS assay to identify small molecule antagonists of the sonic hedgehog signaling (Shh) pathway (AID 1259369; calls by dose curve; note: nearly all actives have a fitted effect of over 45% in size; note: potency is the fitted concentration of half-maximal effect). The procedure, abridged:
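NIH/3T3 stable Gli1-Luc clone, 2,000 cells/well, 4hr settle; cpd + conditioned medium 24hr; Luc reagent 30min RT; luminescence.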

Assay [8] concerns the target Estrogen receptor beta (Homo sapiens) (UniProt Q92731). The assay is described as follows: qHTS assay to identify small molecule agonists of the estrogen receptor beta (ER-beta) signaling pathway (AID 1259377; active = well fitted activation curve with a large enough effect in the signal ratio in the repeat runs, not every such curve was filed as active; the % refers to the signal ratio). The gist of the method:
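Beta-lactamase reporter readout: fluorescence of LiveBLAzer B/G FRET substrate after 2 h at room temperature, following 16 h compound treatment of ER-beta-UAS-bla HEK293T cells at 37C in 2% charcoal-stripped FBS medium.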

The target is the same in assay [9]. The assay is described as follows: qHTS assay to identify small molecule antagonists of the estrogen receptor beta (ER-beta) signaling pathway (AID 1259378; active = well fitted inhibition curve with a large enough effect in the signal ratio in the repeat runs, not every such curve was filed as active; the % refers to the signal ratio). The procedure, abridged: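 Antagonist mode: compounds added to beta-lactamase reporter HEK293T ER-beta-UAS cells stimulated with E2 (1nM final), 16 hr at 37C. LiveBLAzer B/G FRET substrate, 2 hours room temperature, fluorescence read-out.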

A short description of assay [10]: qHTS assay to identify small molecule agonists of the androgen receptor (AR) signaling pathway in the presence of an antagonist - cell viability counter screen (AID 1259379).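 Note: MDA-kb2 human breast cancer cells carrying an MMTV luciferase reporter; series mostly up to about 92 µM; nearly all actives have a fitted effect of over 25% in size.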 The procedure, abridged:
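MDA-kb2 viability measured by CellTiter-Fluor fluorescence in the same wells as the luciferase signal; nilutamide 3.0uM final; 15-point compound titration; 16 hr at 37C.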

Assay [11] can be described thus: qHTS assay to identify small molecule agonists of the estrogen receptor beta (ER-beta) signaling pathway - cell viability counter screen (AID 1259380). Note: nearly all actives have a fitted effect of over 30% in size. Note: potency is the fitted concentration of half-maximal effect. The procedure, abridged: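 Measured: luminescence from CellTiter-Glo after 30 min at room temperature, added to wells already read for the LiveBLAzer FRET reporter (2 hr substrate); ER-beta-UAS-bla HEK293T cells had 16 hr compound treatment at 37C, 5% CO2.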

A short description of assay [12]: qHTS assay to identify small molecule antagonists of the estrogen receptor beta (ER-beta) signaling pathway - cell viability counter screen (AID 1259382).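 Note: HEK293T cells carrying ER-beta-UAS-bla reporter stimulated with estradiol; series mostly up to about 92 µM; nearly all actives have a fitted effect of over 55% in size.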 The procedure, abridged:
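Readout: luminescence, CellTiter-Glo, same wells as bla assay. System: ER-beta-UAS-bla GripTite HEK293T, 2% charcoal-stripped FBS. Exposure: compounds plus 1nM 17-beta-estradiol, 16 hr, 37C.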

A short description of assay [13]: qHTS assay to identify small molecule agonists or antagonists of the thyroid stimulating hormone receptor (TSHR) signaling pathway - wild type cell line counter screen (AID 1259384; calls by dose curve). The gist of the method: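 Counter screen in untransfected Hek293: compounds (15-point titration, triplicate) plus phosphodiesterase inhibitor Ro20-1724 added after 18 h plating; 30 min RT. Intracellular cAMP via competitive d2/cryptate immunoassay, 1 h incubation.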

Assay [14] has as its target Thyrotropin receptor (Homo sapiens) (UniProt P16473). The assay is described as follows: qHTS assay to identify small molecule antagonists of the thyroid stimulating hormone receptor (TSHR) signaling pathway (AID 1259385; calls by dose curve; note: nearly all actives have a fitted effect of over 20% in size). The gist of the method:
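Antagonist mode: compound-treated TSHR-expressing HEK293 cells were stimulated with 1.5 ng/mL TSH (final) in presence of Ro20-1724 for 30 min at RT. HTRF cAMP detection after 1 h; each compound tested at 15 concentrations, triplicate.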

Assay [15] addresses Estrogen receptor (Homo sapiens) (UniProt P03372). As to the kind of experiment: qHTS assay to identify small molecule agonists of the estrogen receptor alpha (ER-alpha) signaling pathway in the presence of an antagonist (AID 1259383; calls by dose curve; note: top concentration of the series differs between compounds; nearly all actives have a fitted effect of over 15% in size). The gist of the method:
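Quantitative HTS confirmation: compounds titrated at 15 concentrations onto estrogen-deprived VM7Luc4E2 cells carrying a four-ERE luciferase construct, with ICI-182,780 present at 10.0nM final. Signal is luminescence after 22hr exposure.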

Assay [16] concerns the target Androgen receptor (Homo sapiens) (UniProt P10275). The assay is described as follows: qHTS assay to identify small molecule antagonists of the androgen receptor (AR) signaling pathway using the MDA cell line in the presence of 0.5 nM R1881 (AID 1259243). Note: nearly all actives have a fitted effect of over 50% in size. The procedure, abridged:
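With R1881 held at 0.5 nM (final), compound effects on MMTV-luciferase expression in MDA-kb2 cells were scored by luminescence after a 16 hr, 37C incubation.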

Assay [17] in a line: qHTS assay to identify small molecule HDAC inhibitors (AID 1259364).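 Note: wild-type HCT-116 cells with endogenous class I/II HDAC activity; top concentration of the series differs between compounds; nearly all actives have a fitted effect of over 45% in size.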 The gist of the method:
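Screening used wild-type human colon HCT-116 cells incubated overnight, dosed with compounds for 2 hours, and assayed with a homogeneous luminogenic HDAC I/II reagent for 30 minutes at room temperature.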

Assay [18] has as its target Androgen receptor (Homo sapiens) (UniProt P10275). The assay is described as follows: qHTS assay to identify small molecule agonists of the androgen receptor (AR) signaling pathway in the presence of an antagonist (AID 1259381; calls by dose curve; note: nearly all actives have a fitted effect of over 15% in size). The procedure, abridged: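 Luminescent ONE-Glo read, 30min at room temperature, follows 16hr compound exposure (15 concentrations) of MDA-kb2 cells at 37C, 0% CO2, with nilutamide added at 3.0uM final.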

Sequence of Androgen receptor (Homo sapiens) (P10275 whole entry, looked up): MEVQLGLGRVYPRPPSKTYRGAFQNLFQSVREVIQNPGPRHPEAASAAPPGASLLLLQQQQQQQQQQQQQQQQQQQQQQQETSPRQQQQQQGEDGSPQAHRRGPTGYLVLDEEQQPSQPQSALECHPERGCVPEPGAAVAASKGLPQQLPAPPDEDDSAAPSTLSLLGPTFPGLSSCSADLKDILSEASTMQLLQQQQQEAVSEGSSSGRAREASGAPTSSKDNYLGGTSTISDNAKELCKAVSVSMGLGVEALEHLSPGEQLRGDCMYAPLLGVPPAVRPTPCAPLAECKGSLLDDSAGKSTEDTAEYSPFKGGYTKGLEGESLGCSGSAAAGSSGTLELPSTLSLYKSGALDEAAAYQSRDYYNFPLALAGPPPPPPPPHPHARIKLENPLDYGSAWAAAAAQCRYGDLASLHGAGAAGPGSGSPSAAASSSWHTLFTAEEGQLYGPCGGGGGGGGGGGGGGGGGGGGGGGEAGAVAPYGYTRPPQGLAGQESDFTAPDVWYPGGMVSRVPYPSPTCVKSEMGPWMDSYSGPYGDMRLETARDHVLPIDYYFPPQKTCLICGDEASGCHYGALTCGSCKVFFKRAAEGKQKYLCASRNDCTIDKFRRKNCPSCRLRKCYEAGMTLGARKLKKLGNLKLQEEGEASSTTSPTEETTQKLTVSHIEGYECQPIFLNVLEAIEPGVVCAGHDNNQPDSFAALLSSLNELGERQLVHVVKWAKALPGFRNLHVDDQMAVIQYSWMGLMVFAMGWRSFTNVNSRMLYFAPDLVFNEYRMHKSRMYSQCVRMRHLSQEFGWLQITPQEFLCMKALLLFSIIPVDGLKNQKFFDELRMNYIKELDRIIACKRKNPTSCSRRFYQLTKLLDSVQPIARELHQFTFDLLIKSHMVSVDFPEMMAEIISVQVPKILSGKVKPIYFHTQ
Sequence of Estrogen receptor beta (Homo sapiens) (Q92731 whole entry, looked up): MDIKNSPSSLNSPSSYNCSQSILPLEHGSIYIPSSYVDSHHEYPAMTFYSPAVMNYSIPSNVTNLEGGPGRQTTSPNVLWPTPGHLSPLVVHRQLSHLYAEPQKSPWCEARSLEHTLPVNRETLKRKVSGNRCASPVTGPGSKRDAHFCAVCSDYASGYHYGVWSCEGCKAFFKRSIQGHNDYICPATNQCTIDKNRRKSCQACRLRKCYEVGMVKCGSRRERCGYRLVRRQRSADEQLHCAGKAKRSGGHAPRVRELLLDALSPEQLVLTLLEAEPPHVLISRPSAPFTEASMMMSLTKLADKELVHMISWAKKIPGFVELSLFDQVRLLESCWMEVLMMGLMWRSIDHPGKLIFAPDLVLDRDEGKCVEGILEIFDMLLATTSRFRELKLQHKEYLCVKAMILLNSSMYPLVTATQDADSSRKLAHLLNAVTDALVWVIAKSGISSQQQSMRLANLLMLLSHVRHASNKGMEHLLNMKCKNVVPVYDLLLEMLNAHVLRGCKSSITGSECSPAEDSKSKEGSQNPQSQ
Sequence of Thyrotropin receptor (Homo sapiens) (P16473 whole entry, looked up): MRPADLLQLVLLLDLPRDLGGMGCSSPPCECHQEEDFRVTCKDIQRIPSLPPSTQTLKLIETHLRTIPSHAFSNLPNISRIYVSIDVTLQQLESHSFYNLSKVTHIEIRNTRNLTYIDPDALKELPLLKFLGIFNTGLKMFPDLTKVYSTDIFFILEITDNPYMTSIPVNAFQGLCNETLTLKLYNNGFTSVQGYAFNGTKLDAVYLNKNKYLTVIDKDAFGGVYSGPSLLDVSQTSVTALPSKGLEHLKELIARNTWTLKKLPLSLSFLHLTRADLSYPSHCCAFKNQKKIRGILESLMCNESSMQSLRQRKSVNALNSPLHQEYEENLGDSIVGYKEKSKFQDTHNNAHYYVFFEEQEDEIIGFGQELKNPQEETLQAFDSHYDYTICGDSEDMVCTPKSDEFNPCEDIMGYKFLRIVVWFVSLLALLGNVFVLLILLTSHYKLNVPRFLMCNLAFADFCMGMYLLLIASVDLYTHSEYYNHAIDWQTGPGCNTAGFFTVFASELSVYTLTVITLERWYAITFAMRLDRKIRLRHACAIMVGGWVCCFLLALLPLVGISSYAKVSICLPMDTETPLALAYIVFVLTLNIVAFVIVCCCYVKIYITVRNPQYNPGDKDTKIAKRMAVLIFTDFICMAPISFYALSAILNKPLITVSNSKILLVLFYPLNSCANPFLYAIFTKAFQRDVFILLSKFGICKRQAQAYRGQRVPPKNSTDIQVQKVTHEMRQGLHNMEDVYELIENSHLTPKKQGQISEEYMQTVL
Sequence of Estrogen receptor (Homo sapiens) (P03372 whole entry, looked up): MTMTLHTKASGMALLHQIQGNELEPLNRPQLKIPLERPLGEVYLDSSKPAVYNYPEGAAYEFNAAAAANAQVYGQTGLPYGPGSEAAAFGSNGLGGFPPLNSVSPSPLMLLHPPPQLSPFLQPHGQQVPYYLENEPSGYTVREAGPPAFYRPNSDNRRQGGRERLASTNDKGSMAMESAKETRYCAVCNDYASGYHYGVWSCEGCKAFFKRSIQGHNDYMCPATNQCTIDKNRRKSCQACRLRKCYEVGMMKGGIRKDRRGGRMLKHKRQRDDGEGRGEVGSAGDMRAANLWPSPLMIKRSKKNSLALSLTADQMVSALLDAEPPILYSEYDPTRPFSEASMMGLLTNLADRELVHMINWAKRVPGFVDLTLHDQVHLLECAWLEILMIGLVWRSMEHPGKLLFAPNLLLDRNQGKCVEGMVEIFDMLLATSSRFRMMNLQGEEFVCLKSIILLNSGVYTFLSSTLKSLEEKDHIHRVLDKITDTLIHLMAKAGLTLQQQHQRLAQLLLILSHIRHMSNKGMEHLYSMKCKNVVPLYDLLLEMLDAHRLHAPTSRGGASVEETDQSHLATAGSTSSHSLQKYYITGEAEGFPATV

For the compound `Cc1ncc(C[n+]2csc(CCO)c2C)c(N)n1`, the Potency entry in assay [1], in assay [2], in assay [3], in assay [4], in assay [5] and in assay [6] was “inactive” throughout. Besides, the Potency result in assay [7], in assay [8], in assay [9], in assay [10], in assay [11] and in assay [12] was “inactive” in each case. Also, the Potency result in assay [14] was “inactive”. Besides, the call in [13] was inactive.
On to `O=C(Cc1ccccc1)c1ccccc1`, for which the Potency result in assay [1], in assay [2], in assay [3], in assay [4], in [5] and in assay [6] was “inactive” throughout. Besides, the Potency result in [7], in [10], in [11], in assay [12], in [15] and in [14] was “inactive” in each case. Besides, in assay [13], the call was inactive.
Regarding `O=C(O)COc1cc(Cl)c(Cl)cc1Cl`, the Potency entry in assay [1], in assay [16], in assay [17], in assay [3], in assay [4] and in assay [5] was “inactive” throughout. In addition, the Potency result in [6], in assay [7], in [8], in assay [9], in assay [10] and in assay [11] was “inactive” in each case. For the same compound, the Potency result in [18], in assay [12] and in assay [14] was “inactive” each time. In addition, in assay [13], the compound was classed as inactive.
As for `O=C(O)C(F)(F)C(F)(F)C(F)(F)C(F)(F)C(F)(F)C(F)(F)C(F)(F)C(F)(F)F`, the Potency result in [1], in assay [2], in assay [3], in assay [4], in assay [5] and in assay [6] was “inactive” throughout. For the same compound, the Potency entry in assay [7], in assay [10], in assay [15] and in assay [14] was “inactive” in each case. The Potency in assay [11] was 12.2 µM (active). Besides, in [13], the call was inactive.
On to `C=CCSSCC=C`, for which the Potency entry in assay [1], in [2], in assay [3], in [4], in assay [6] and in assay [7] was “inactive” throughout. Further, the Potency result in assay [10], in [11], in assay [12] and in assay [14] was “inactive” throughout. The result in assay [13] was inactive.
As for `CCOC(C(=O)OCCN(C)C)(c1ccccc1)c1ccccc1`, the Potency result in assay [1], in assay [2], in assay [17], in assay [3], in [4] and in assay [6] was “inactive” in each case. Also, the Potency result in assay [7], in assay [11], in assay [12] and in assay [14] was “inactive” each time. For the same compound, in assay [13], the call was inactive.
With `O=C(O)c1cc(Cl)ccc1Cl`, the Potency result in [1], in assay [2], in [17], in [3], in assay [4] and in [6] was “inactive” each time. Also, the Potency entry in assay [7], in [8], in assay [9], in assay [10], in [11] and in assay [12] was “inactive” throughout.
As to `C=CC(C)(CCC=C(C)C)OC(=O)c1ccccc1N` (centres undefined), the Potency result in assay [1], in [2], in [17], in [3], in assay [4] and in assay [5] was “inactive” in each case. The Potency entry in assay [6], in assay [7], in [11], in assay [12] and in assay [14] was “inactive” each time. In addition, the compound was classed as inactive in [13].
With `CCCN(CCOc1c(Cl)cc(Cl)cc1Cl)C(=O)n1ccnc1`, the Potency result in assay [1], in assay [2], in [17], in assay [3], in [4] and in assay [6] was “inactive” each time. For the same compound, the Potency result in [8], in [10], in assay [11], in [12] and in [14] was “inactive” in each case. Also, in assay [7], the Potency is 6.24 µM (active). The call in assay [13] was inactive.
